Consider 28 compounds from PubChem BioAssay AID1494157 (National Center for Advancing Translational Sciences (NCATS), 2020).

Each structure is given as a SMILES string. Results filed as inconclusive are left out. Unmarked numbers belong to inactive results. Calls of active or inactive are those of the source. Calls follow the shape of the full dose curve.

This test is described as follows: Confirmatory qHTS for inhibitors of MERS-S pseudo-typed particle cell entry. Conditions: MERS-S pseudotyped particle entry, luciferase reporter; series mostly up to 57.1 µM. In general terms: qHTS replaces the single test concentration by a dilution series.
For the compound `OCCN1CCN(CC/C=C2/c3ccccc3Sc3ccc(C(F)(F)F)cc32)CC1`, the Potency was 12.1 µM (active).
For the compound `COc1cccc2c1C(=O)c1c(O)c3c(c(O)c1C2=O)C[C@@](O)(C(=O)CO)C[C@@H]3O[C@H]1C[C@H](N)[C@@H](O)[C@H](C)O1`, the Potency was 3.83 µM (active).
`COc1ccc2cc3[n+](cc2c1OC)CCc1cc2c(cc1-3)OCO2`: the Potency is 9.61 µM (active).
`CCN1CCN(Cc2ccc(Nc3ncc(F)c(-c4cc(F)c5nc(C)n(C(C)C)c5c4)n3)nc2)CC1`: the Potency is 0.482 µM (active).
Turning to `CC(C)C(=O)Oc1ccc(CO)cc1[C@H](CCN(C(C)C)C(C)C)c1ccccc1`, the Potency was 19.2 µM (active).
On the same count and under the same terms, in the case of `Nc1ccn([C@@H]2O[C@H](CO)[C@@H](O)C2(F)F)c(=O)n1` it was 0.215 µM (active); in that of `C[C@]12CC[C@H](O)C[C@H]1CCC1C2CC[C@]2(C)[C@@H](c3ccc(=O)oc3)C[C@H]3O[C@]132` (stereo partly drawn), 3.83 µM (active); in that of `CC(CN(C)C)CN1c2ccccc2CCc2ccccc21` (stereo not drawn), 17.1 µM (active).
Take `CCOc1cc2ncc(C#N)c(Nc3ccc(OCc4ccccn4)c(Cl)c3)c2cc1NC(=O)/C=C/CN(C)C`: the activity change, negative = inhibition is -18.9% [at 11.2 µM].
Turning to `COc1ccc(Cc2nccc3cc(OC)c(OC)cc23)cc1OC`, the Potency was 4.82 µM (active).
On the same count and under the same terms, in the case of `CCc1c2c(nc3ccc(OC(=O)N4CCC(N5CCCCC5)CC4)cc13)-c1cc3c(c(=O)n1C2)COC(=O)[C@]3(O)CC` it was 15.2 µM (active).
With `CCSc1ccc2c(c1)N(CCCN1CCN(C)CC1)c1ccccc1S2`, the Potency is 13.6 µM (active).
Regarding `CN1CCC(=C2c3ccccc3CCc3sccc32)CC1`, the Potency was 15.2 µM (active).
For `O=c1[nH]c(=O)n([C@H]2C[C@H](O)[C@@H](CO)O2)cc1C(F)(F)F`, the Potency was 6.81 µM (active).
For the compound `CN1CCCCC1CCN1c2ccccc2Sc2ccc(S(C)=O)cc21` (stereo not drawn), the Potency was 17.1 µM (active).
As to `O=c1ccc2ccccc2o1`, the Potency entry was “inactive”.
Turning to `CC(C)(C)c1ccc(C(=O)CCCN2CCC(OC(c3ccccc3)c3ccccc3)CC2)cc1`, the Potency was 3.41 µM (active).
On the same count and under the same terms, the same measure for `C=CC(=O)Nc1cc(Nc2nccc(-c3cn(C)c4ccccc34)n2)c(OC)cc1N(C)CCN(C)C`: 6.81 µM (active).
For the compound `Cc1cc(-n2c(=O)[nH]c(=O)n(C)c2=O)ccc1Oc1ccc(S(=O)(=O)C(F)(F)F)cc1`, the Potency was 6.81 µM (active).
Consider `CC(C)(C)C(=O)OCOP(=O)(COCCn1cnc2c(N)ncnc21)OCOC(=O)C(C)(C)C`, for which the Potency was 0.0304 µM (active).
On to `CC[C@@H]([C@H](C)O)n1ncn(-c2ccc(N3CCN(c4ccc(OC[C@@H]5CO[C@@](Cn6cncn6)(c6ccc(F)cc6F)C5)cc4)CC3)cc2)c1=O`, for which the Potency was 7.64 µM (active).
As to `C[C@H]1[C@H](OC(=O)CCC(=O)O)O[C@@H]2O[C@@]3(C)CC[C@H]4[C@H](C)CC[C@@H]1[C@@]24OO3`, the Potency was 0.857 µM (active).
Take `CN(C)[C@@H](CCOc1cccc2ccccc12)c1ccccc1`: the Potency was 12.1 µM (active).
As for `CCCCCCOC(=O)NC(=N)c1ccc(NCc2nc3cc(C(=O)N(CCC(=O)OCC)c4ccccn4)ccc3n2C)cc1`, the Potency was 19.2 µM (active).
For the compound `O=c1c(C2CC(c3ccc(-c4ccc(Br)cc4)cc3)Cc3ccccc32)c(O)sc2ccccc12` (stereo not drawn), the Potency was 9.61 µM (active).
With `C=C(C)[C@H]1Cc2c(ccc3c2O[C@@H]2COc4cc(OC)c(OC)cc4[C@@H]2C3=O)O1`, the Potency is 0.0136 µM (active).
Take `CN(C)CC/C=C1\c2ccccc2Sc2ccc(Cl)cc21`: the Potency was 8.57 µM (active).
As for `CC(=O)N1CCN(c2ccc(OC[C@H]3CO[C@](Cn4ccnc4)(c4ccc(Cl)cc4Cl)O3)cc2)CC1`, the Potency was 7.64 µM (active).
